TbREL1 primary: TbREL1 RNA ligase inhibitors, primary screen, biochemical, FRET fluorescence | RNA-editing ligase 1, mitochondrial (Trypanosoma brucei brucei), P86926 | TbREL1 RNA ligation | inhibition, % at 9.66 µM | hit rate 0.49% among 89,000;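 active = inhibition above the mean inhibition across all screened compounds plus 3 SD, cut at about 11% in these data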;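 also: 0% = plate median of test wells and 100% = NSC42067 control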
Target sequence (P86926 whole entry, looked up): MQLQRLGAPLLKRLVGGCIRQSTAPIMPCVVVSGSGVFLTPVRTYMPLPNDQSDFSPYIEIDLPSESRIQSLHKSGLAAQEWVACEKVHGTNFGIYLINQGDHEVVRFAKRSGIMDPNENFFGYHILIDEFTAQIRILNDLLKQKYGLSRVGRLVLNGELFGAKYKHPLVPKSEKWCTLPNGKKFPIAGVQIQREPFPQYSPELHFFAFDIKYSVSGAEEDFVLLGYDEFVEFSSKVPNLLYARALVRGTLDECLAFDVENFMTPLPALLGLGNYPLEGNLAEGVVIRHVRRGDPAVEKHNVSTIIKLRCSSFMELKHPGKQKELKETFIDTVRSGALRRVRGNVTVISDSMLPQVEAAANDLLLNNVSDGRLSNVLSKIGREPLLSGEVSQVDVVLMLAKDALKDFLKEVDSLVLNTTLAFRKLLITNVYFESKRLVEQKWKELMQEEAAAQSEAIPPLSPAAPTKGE
TbREL1 confirm: TbREL1 RNA ligase inhibitors, confirmation, biochemical, FRET fluorescence, triplicate; AID 1117282, 2014; inhibition, % at 9.66 µM; TbREL1 RNA ligation; shares compounds with TbREL1 primary; hit rate 37% among 390;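 active = mean inhibition across replicates above a set limit taken from the earlier primary screen, cut at about 11% in these data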;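 also: 0% = REL1 with substrate and DMSO and 100% = REL1 plus control inhibitor NSC42067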
* = called active by the depositor. This excerpt belongs to a sample that is enriched for hits.

SMILES | TbREL1 primary | others
COc1cccc(C(=O)NCCCNC(=O)c2ccco2)c1 | 5.0
COC[C@H]1CCCN1c1ccc2c(c1)OCCCN(C1CC1)S2(=O)=O | -3.4
COc1cccc(CNc2nc(NCc3ccccc3)nc3ccsc23)c1 | 12.8* | TbREL1 confirm=13.5*
C[C@@H]1CCC[C@@]2(O[C@@H](CCO)C[C@@H](O)[C@@H]2O)O1 | 3.5
O=C(O)c1cc(-c2c[nH]c3ccccc23)nc2cc3ccccc3cc12 | -0.4
CCCNC(=O)c1ccc(N2CCC3(CC2)CC(c2ccccc2)=NO3)c(NC(=O)c2ccco2)c1 | 0.9
O=C(CCN1CCOCC1)N/N=C/c1cc(Br)cc(Br)c1O | 2.5
O=C(NCCCN1CCOCC1)c1cc(-c2ccco2)nc2ccccc12 | 6.7
COC(=O)C1=C(C)N(Cc2ccccc2)C(=S)NC1c1ccc(Cl)cc1 (configuration not stated) | -7.5
CC(=O)Nc1ccc(S(=O)(=O)Nc2cc([N+](=O)[O-])ccc2C)cc1 | -0.6
COc1cc(NC(=O)c2csc(N)n2)cc(C(=O)Nc2cccc(C(F)(F)F)c2)c1 | -2.1
O=C(CCN1CCCCCC1)Nc1cccc(Cl)c1 | 1.6
COc1ccc(C)cc1NC(=O)CN1C(=O)c2ccccc2S1(=O)=O | 0.6
O=C(CN1C(=O)C(=O)N(Cc2ccco2)C1=O)Nc1ccc(F)c(F)c1F | 0.3
CN1CCN(c2ccc(NC(=O)COc3ccccc3Cl)cc2)CC1 | -0.3
O=C(NCCc1ccccc1)O[C@H]1CC[C@@]23CCCN2C(=O)CCC[C@H]3C1 | -4.5
Cc1n[nH]c(C)c1NC(=O)CN1CCN(S(=O)(=O)c2ccc(C(F)(F)F)cc2)CC1 | 11.3* | TbREL1 confirm=3.6
COC(=O)c1ccccc1-c1c2ccc(=N)cc-2oc2cc(N)ccc12 | -166.9
c1ccc(OCCNc2nc(NCC3CC3)nc3cc(-c4ccccc4)sc23)cc1 | 8.8
Cc1nc(C)n(CC(O)COc2ccc3ccccc3c2)n1 (configuration not stated) | -2.6
O=C(Nc1cccc(F)c1)N(Cc1ccc(Cl)cc1)CC(O)C(F)(F)F (configuration not stated) | 6.2
CCC(=O)N1c2ccccc2NC2=C(C(=O)CC(C)(C)C2)C1c1cccnc1 (configuration not stated) | 7.2
C=CCN(c1ccccc1)S(=O)(=O)c1cccc(C(=O)NC2CCC(O)CC2)c1 (configuration not stated) | -1.9
COc1ccc(-c2noc(CNC(=O)c3ccoc3C)n2)cc1 | 14.8* | TbREL1 confirm=1.8
OC(CNC1Cc2ccccc2C1)COc1ccc(F)cc1 (configuration not stated) | 4.4
SMILES | TbREL1 primary | others
COC(=O)C1=C(C)N(Cc2cccc(C(F)(F)F)c2)C(=NCC2CC2)NC1c1ccccc1C(F)(F)F (configuration not stated) | 15.2* | TbREL1 confirm=15.5*
C#CCOCCOCCOCCNc1nc(N2CCOCC2)nc(N2CCN(C(=O)[C@H](CCC(=O)O)n3cc(C(N)CO)nn3)CC2)n1 (some centres not stated) | 15.7* | TbREL1 confirm=5.0
OCCOCCn1c(CCNc2nc(-c3ccc(F)cc3)cs2)nc2cc(C(F)(F)F)ccc21 | -3.7
CC1CCCC(C)N1C(=O)COC(=O)Cn1cnc2c1c(=O)n(C)c(=O)n2C (configuration not stated) | 4.8
COc1cc(Br)cc2cc(C(=O)N3CCN(c4ccccn4)CC3)c(=O)oc12 | 1.2
Cc1ccccc1CNC(=O)c1cccc2c1C(=O)N(Cc1cccnc1)C2 | 1.1
COc1cc(NC(=O)c2cnc(N)s2)cc(C(=O)Nc2cccc(C(F)(F)F)c2)c1 | 31.7* | TbREL1 confirm=20.8*
O=C(c1ccncc1)N1CCN(C2CCCCC2)CC1 | 2.3
COc1ccc([C@H]2CC(=O)C=C(c3cccc(C(F)(F)F)c3)C2)cc1 | -0.9
COc1cccc(N2CCN(CC(=O)Nc3ccc(-n4cnnn4)cc3)CC2)c1 | 1.9
CC(NCC(O)COc1ccc2ccccc2c1)c1ccccc1 (configuration not stated) | 13.8* | TbREL1 confirm=14.5*
O=C(OCC#CCSc1nnc(-c2cccc3ccccc23)o1)c1ccco1 | 1.0
O=C(Nc1nnc(-c2ccc(Cl)cc2)o1)NC1CCCCC1 | -1.4
O=C(CCN1C(=O)/C(=C\c2ccccc2)SC1=S)Nc1ccc(C(=O)O)cc1 | 0.6
Nc1ccc2nc(-c3ccc(N)c(Cl)c3)[nH]c2c1 | 13.2* | TbREL1 confirm=6.3
NS(=O)(=O)c1ccc(F)c(C(=O)O)c1 | 3.4
CC(C)Cc1ccc(C(C)C(N)=NCCc2ccccc2)cc1 (configuration not stated) | 12.4* | TbREL1 confirm=12.5*
COc1ccccc1N(Cc1ccccc1)S(=O)(=O)c1cccc(C(=O)Nc2cc(C)ccn2)c1 | 1.6
O=C1N/C(=N/N=C/c2ccco2)SC1Cc1ccccc1 (configuration not stated) | 11.3* | TbREL1 confirm=4.0
CCC(C)NC(=O)CC(C)C (configuration not stated) | 12.2* | TbREL1 confirm=6.3
C/C(CC(=O)Nc1ccccn1)=N\NC(=O)c1ccc2ccccc2c1 | 0.1
CC(Sc1nnc(-c2ccc(Cl)cc2)n1N)C(=O)NCC1CCCO1 (configuration not stated) | 6.2
Cc1nc2cc(C(F)(F)F)ccc2n1CCNc1nc(-c2ccc([N+](=O)[O-])c(Cl)c2)cs1 | 0.0
O=C1C(C=NCc2cccnc2)=C(O)c2ccccc21 | 2.5
Cc1ccc(C(=O)OCC(=O)Nc2cc(C(C)(C)C)nn2-c2ccccc2)c(O)c1 | -2.8
SMILES | TbREL1 primary | others
NC(COCc1ccccc1)c1csc(Nc2ccc(C(F)(F)F)cn2)n1 (configuration not stated) | 8.8
CN(c1ccccc1)S(=O)(=O)c1cccc(C(=O)NC2CC(C)(C)NC(C)(C)C2)c1 | 1.3
CCOC(=O)c1ccccc1Nc1cc(C)nc2nc(C)nn12 | -0.3
COc1ccc2c(=O)c3c(=O)n(Cc4ccco4)c(-c4ccccc4)nc3oc2c1 | 0.1
Cc1cccnc1NC(=O)c1ccc(C(=O)c2ccccc2)cc1 | 5.5
CCC(C(=O)NCc1ccco1)N(C(=O)CNS(=O)(=O)c1ccc(F)cc1)c1ccccc1F (configuration not stated) | 36.5* | TbREL1 confirm=1.9
COC(=O)C1=C(C)N(C)C(=NCC2CC2)NC1c1ccccc1C(F)(F)F (configuration not stated) | -1.6
O=C(Nc1cccc(Cl)c1)NC1CCCCC1 | 6.1
COc1cc(C(=O)NC(CCSC)C(=O)OCc2cc([N+](=O)[O-])cc3c2OCOC3)cc(OC)c1OC (configuration not stated) | -3.0
COCCOC(=O)C1=C(C)N(Cc2ccccc2)C(=O)NC1c1cccc(OC)c1OC (configuration not stated) | -0.7
CCOC(=O)c1c(-c2ccc(OC)cc2)csc1/N=C/C1=C(O)CCCC1=O | -3.0
CC(C)(C)NC(=O)Cn1c(=O)oc2ccc(Cl)cc21 | 59.3* | TbREL1 confirm=5.2
CCCn1c(C2CCCN2c2nc(-c3ccc(C)cc3)cs2)nc2ccccc21 (configuration not stated) | -1.5
COc1cccc(Nc2cc(C)nc3ccccc23)c1 | 2.8
O=S(=O)(c1cccs1)N1CCN(c2ccc(O)cc2)CC1 | 2.4
CN(C)c1ccc(-c2csc(C(C)(O)c3ccc(F)c(F)c3)n2)cc1 (configuration not stated) | 3.3
O=C(Nc1ccc(-c2ccc([N+](=O)[O-])cc2)cc1)c1ccccc1F | 0.1
